We go through five compounds from ChEMBL document CHEMBL1961873, “Compounds: GSK PKIS; Assays: Nanosyn kinase panel” (2012).

Experiment [1] addresses High affinity nerve growth factor receptor (Homo sapiens) (UniProt P04629). As to conditions: at 1 µM.
Experiment [2] deals with BDNF/NT-3 growth factors receptor (Homo sapiens) (UniProt Q16620). Conditions: at 0.1 µM.
Experiment [3] has the same target. Conditions: at 1 µM.
The target in experiment [4] is NT-3 growth factor receptor (Homo sapiens) (UniProt Q16288). As to conditions: at 0.1 µM.
The target is the same in experiment [5]. Conditions: at 1 µM.
Experiment [6] deals with T1, Tyrosine-protein kinase TXK (Homo sapiens) (UniProt P42681).
T1 sequence (whole entry): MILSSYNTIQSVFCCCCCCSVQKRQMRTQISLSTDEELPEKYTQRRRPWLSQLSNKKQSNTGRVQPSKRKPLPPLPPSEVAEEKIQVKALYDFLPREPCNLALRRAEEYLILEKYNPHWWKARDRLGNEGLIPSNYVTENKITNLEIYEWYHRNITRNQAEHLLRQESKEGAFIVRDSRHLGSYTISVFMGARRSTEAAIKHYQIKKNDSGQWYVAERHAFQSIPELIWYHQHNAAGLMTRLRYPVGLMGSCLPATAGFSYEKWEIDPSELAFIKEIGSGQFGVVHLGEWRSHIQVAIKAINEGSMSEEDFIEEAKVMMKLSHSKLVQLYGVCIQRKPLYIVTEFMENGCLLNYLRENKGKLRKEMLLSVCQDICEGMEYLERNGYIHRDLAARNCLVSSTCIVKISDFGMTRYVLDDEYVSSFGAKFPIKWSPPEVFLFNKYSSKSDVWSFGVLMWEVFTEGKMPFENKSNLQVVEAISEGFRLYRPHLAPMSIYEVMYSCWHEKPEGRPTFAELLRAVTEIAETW
As to conditions: at 0.1 µM.

Experiment [7] deals with T1, Tyrosine-protein kinase TXK (Homo sapiens). Conditions: at 1 µM.
In experiment [8] the target is Non-receptor tyrosine-protein kinase TYK2 (Homo sapiens) (UniProt P29597). Conditions: at 0.1 µM.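 Note: each value is a mean of the inhibition readings.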
Experiment [9] has as its target T2, Dual specificity protein kinase TTK (Homo sapiens) (UniProt P33981).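 Note: reported figures are mean TTK inhibition at 1 µM.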
T2 sequence (whole entry): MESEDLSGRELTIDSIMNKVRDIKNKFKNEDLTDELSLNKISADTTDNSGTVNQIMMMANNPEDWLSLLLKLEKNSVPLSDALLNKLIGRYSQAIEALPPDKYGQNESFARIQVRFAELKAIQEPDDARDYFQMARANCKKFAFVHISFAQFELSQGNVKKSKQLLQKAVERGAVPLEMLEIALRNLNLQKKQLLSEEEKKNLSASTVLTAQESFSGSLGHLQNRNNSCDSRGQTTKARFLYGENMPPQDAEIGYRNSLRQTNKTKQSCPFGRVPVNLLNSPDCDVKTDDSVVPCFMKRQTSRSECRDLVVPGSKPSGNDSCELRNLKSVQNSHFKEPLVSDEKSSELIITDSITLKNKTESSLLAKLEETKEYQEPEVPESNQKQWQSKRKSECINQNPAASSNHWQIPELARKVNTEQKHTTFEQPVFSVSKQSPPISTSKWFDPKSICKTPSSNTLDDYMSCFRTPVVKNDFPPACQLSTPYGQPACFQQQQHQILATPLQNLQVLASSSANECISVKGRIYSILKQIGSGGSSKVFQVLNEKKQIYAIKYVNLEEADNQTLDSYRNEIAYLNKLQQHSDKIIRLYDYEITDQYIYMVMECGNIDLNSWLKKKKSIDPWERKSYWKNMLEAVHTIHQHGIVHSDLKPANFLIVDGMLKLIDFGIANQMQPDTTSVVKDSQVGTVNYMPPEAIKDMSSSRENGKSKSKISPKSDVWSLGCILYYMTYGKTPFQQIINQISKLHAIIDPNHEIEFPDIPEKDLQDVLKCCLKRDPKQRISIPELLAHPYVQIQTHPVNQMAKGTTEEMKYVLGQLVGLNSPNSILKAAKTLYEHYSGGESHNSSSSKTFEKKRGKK
Conditions: at 1 µM.

Experiment [10] deals with T3, Aurora kinase A (Homo sapiens) (UniProt O14965).
T3 sequence (whole entry): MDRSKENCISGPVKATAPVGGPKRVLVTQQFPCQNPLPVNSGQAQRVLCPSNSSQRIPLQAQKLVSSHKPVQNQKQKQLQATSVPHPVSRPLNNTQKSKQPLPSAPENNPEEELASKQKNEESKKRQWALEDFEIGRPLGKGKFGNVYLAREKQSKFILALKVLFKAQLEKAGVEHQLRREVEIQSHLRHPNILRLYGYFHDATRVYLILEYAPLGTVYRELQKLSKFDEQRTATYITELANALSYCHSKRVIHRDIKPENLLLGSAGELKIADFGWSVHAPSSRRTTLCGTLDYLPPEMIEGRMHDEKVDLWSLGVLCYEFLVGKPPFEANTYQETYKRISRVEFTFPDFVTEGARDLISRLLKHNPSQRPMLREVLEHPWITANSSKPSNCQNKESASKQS
As to conditions: at 0.1 µM.

Experiment [11] concerns the target T3, Aurora kinase A (Homo sapiens). As to conditions: at 1 µM.
Experiment [12] concerns the target Aurora kinase B (Homo sapiens) (UniProt Q96GD4). Conditions: at 0.1 µM.
Experiment [13] shares this target. Conditions: at 1 µM.
For experiment [14], the target named is T4, Aurora kinase C (Homo sapiens) (UniProt Q9UQB9).
T4 sequence (whole entry): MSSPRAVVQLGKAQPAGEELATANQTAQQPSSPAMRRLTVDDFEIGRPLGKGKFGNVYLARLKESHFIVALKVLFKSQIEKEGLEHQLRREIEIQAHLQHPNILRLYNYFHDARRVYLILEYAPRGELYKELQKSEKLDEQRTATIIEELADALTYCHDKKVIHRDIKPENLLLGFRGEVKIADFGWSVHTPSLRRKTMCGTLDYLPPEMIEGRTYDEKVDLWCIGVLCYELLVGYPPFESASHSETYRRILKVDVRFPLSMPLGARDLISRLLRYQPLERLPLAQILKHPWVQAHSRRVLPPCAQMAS
As to conditions: at 0.1 µM.

The target of experiment [15] is T4, Aurora kinase C (Homo sapiens). Conditions: at 1 µM.
Experiment [16] deals with Serine/threonine-protein kinase 10 (Homo sapiens) (UniProt O94804). Conditions: at 0.1 µM.
For experiment [17] the target is unchanged. Conditions: at 1 µM.
The target of experiment [18] is T5, Mitogen-activated protein kinase kinase kinase kinase 2 (Homo sapiens) (UniProt Q12851).
T5 sequence (whole entry): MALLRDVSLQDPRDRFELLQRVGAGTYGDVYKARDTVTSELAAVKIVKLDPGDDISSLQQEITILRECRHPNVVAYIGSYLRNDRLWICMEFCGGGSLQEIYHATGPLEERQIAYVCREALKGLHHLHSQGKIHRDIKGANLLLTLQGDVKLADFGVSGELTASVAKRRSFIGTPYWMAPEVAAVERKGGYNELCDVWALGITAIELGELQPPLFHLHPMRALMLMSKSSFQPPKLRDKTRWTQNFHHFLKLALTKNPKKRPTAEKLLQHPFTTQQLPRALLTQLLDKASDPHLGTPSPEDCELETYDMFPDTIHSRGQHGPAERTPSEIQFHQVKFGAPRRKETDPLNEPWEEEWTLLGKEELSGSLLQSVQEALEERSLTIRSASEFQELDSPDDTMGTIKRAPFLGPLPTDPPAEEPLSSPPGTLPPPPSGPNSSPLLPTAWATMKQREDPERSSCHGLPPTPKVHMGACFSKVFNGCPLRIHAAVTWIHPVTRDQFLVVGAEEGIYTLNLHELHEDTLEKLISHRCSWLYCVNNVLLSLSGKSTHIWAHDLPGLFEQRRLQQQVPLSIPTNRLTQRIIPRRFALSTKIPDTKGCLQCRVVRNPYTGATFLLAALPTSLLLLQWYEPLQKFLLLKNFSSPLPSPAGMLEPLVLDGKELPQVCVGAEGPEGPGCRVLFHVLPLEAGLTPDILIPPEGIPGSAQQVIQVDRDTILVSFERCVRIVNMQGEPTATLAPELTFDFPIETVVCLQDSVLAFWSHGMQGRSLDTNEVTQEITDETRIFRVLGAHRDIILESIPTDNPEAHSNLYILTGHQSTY
As to conditions: at 0.1 µM.

Experiment [19] has as its target T5, Mitogen-activated protein kinase kinase kinase kinase 2 (Homo sapiens). Conditions: at 1 µM.
Experiment [20] addresses Mitogen-activated protein kinase kinase kinase kinase 4 (Homo sapiens) (UniProt O95819). Conditions: at 0.1 µM.

Chain of Non-receptor tyrosine-protein kinase TYK2 (Homo sapiens) (P29597 whole entry): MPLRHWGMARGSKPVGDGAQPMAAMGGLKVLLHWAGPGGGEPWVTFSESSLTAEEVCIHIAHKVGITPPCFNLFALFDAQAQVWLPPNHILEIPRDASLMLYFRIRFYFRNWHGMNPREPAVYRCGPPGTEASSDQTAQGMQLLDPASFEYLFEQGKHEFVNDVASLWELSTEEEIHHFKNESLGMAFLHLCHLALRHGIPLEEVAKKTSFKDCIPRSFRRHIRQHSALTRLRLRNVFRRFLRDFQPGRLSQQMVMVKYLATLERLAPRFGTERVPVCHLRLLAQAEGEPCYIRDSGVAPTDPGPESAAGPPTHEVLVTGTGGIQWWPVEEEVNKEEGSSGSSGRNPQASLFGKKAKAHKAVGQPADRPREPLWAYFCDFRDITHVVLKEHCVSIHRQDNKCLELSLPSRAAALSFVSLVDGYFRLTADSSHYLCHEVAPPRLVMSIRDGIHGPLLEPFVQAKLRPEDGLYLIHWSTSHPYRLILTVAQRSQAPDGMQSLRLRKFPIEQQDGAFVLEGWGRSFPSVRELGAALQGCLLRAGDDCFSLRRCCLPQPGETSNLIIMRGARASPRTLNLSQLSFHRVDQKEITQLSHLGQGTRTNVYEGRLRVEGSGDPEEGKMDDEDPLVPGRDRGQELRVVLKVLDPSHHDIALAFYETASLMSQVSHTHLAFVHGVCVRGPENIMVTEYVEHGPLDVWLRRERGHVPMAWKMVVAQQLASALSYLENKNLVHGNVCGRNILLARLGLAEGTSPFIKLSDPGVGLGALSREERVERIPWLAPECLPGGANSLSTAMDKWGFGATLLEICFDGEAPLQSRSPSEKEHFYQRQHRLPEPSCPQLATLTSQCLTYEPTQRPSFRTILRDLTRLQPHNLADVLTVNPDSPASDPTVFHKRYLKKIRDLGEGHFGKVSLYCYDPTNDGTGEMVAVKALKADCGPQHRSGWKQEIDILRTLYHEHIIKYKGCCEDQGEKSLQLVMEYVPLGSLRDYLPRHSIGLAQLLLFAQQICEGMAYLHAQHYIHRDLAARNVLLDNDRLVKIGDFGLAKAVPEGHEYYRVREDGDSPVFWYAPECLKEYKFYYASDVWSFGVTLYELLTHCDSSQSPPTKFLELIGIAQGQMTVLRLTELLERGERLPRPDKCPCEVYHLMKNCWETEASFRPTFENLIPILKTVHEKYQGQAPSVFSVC
Chain of Serine/threonine-protein kinase 10 (Homo sapiens) (O94804 whole entry, looked up): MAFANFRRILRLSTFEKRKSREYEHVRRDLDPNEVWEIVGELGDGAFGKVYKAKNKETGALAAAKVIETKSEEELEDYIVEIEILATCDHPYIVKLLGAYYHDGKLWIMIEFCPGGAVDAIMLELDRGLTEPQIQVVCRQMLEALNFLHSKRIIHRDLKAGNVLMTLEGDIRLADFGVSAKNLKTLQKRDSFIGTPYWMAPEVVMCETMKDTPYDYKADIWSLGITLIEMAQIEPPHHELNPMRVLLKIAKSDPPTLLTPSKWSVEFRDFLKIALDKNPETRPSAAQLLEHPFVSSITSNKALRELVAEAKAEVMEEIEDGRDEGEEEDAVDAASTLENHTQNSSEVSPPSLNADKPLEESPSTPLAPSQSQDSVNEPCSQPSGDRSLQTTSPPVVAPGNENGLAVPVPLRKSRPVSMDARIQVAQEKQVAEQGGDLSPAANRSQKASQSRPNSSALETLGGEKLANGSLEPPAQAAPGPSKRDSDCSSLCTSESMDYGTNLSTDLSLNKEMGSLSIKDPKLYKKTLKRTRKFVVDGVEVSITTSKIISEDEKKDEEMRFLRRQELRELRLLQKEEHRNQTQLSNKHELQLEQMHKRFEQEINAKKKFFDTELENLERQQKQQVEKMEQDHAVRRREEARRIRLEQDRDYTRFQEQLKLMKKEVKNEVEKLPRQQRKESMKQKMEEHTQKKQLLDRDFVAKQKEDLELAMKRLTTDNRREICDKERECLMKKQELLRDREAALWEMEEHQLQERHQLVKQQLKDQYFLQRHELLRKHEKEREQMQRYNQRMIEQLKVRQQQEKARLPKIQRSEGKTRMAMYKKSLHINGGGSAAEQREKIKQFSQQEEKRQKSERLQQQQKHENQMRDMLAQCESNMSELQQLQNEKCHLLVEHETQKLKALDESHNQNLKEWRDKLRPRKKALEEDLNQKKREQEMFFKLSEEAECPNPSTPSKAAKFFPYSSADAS
Chain of Mitogen-activated protein kinase kinase kinase kinase 4 (Homo sapiens) (O95819 2-1239 limits assumed): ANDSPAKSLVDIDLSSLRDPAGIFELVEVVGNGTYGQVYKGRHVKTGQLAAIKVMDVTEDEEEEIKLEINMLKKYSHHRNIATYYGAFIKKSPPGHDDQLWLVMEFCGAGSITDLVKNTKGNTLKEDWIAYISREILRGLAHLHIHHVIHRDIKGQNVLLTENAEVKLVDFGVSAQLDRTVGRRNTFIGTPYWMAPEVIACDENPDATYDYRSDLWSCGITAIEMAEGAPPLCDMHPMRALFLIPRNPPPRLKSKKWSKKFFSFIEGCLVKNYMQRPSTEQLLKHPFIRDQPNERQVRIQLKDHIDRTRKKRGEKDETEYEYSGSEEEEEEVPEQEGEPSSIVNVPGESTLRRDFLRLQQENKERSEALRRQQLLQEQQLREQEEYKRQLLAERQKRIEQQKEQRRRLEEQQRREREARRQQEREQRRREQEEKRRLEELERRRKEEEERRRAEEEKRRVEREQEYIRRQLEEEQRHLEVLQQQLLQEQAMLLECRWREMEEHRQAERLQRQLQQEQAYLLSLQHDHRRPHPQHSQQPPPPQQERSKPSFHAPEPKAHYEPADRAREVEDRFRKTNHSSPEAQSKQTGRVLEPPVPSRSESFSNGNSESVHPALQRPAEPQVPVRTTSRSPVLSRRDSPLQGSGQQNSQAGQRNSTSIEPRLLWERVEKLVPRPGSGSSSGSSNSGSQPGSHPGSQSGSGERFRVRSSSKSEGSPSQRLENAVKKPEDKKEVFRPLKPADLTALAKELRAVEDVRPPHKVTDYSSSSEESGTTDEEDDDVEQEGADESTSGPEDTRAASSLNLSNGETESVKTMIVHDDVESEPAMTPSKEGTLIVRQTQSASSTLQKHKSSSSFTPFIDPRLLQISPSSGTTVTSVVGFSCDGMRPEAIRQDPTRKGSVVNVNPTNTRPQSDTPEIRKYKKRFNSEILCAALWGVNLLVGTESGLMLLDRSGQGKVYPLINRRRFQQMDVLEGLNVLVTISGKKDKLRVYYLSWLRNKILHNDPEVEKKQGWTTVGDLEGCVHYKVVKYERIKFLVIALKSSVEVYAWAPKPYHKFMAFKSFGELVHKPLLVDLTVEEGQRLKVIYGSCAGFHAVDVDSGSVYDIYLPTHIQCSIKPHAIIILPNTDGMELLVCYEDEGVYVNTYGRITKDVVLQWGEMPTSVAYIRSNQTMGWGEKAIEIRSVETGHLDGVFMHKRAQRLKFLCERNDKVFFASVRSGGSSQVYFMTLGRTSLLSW
Chain of NT-3 growth factor receptor (Homo sapiens) (Q16288 32-839 limits assumed): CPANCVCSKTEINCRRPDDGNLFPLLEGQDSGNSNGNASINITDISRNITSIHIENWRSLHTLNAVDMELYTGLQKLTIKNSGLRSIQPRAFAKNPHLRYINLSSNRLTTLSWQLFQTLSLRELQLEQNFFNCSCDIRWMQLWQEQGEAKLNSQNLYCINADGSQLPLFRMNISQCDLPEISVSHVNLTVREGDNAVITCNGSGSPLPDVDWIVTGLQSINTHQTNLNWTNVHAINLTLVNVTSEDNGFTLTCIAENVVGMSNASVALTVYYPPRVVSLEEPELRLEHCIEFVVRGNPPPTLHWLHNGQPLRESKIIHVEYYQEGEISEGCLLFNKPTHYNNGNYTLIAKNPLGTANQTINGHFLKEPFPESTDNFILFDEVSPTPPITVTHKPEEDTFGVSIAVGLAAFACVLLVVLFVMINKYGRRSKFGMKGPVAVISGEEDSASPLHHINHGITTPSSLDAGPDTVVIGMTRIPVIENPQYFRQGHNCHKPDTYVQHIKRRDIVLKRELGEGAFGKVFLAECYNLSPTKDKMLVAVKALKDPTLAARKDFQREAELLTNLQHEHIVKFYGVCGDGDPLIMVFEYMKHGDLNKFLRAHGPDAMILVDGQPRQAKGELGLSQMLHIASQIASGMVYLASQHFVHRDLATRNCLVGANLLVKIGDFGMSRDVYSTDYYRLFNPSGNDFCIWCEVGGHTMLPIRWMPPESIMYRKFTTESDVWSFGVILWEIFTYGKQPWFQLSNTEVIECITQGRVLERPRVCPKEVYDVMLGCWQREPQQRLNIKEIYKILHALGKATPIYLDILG
Chain of High affinity nerve growth factor receptor (Homo sapiens) (P04629 33-796 limits assumed): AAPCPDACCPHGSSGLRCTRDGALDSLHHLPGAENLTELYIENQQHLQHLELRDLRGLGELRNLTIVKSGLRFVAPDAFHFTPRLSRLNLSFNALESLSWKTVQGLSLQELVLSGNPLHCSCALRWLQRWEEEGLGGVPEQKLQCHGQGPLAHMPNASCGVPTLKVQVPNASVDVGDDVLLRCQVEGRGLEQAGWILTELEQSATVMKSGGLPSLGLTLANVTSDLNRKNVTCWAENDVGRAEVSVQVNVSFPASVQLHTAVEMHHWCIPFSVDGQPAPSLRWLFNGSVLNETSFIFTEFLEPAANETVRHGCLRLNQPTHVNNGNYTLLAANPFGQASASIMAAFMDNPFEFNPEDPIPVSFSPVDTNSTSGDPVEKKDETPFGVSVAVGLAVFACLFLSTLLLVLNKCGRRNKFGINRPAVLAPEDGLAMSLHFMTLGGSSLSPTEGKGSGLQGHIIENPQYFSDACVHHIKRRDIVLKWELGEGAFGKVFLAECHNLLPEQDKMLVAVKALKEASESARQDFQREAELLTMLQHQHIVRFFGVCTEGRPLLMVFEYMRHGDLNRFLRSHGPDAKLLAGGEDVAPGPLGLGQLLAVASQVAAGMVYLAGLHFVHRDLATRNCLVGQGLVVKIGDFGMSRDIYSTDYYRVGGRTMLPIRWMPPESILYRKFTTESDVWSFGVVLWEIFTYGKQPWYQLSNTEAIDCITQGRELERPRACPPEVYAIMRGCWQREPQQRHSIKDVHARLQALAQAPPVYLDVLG

As usually defined, the inhibition is the relative decrease from the control value, in per cent. Take `Cc1cc(-c2ccccn2)cc(C)c1/C=C/c1cncc(-c2nn[nH]n2)c1`: the inhibition in experiment [1] came out at 10%; in experiment [2], 3.94%; in [3] it was 4.13%; in [4] it was 1.49%; in [5] it was 2.54%; in experiment [6], 2.93%. Besides, the inhibition is 4.47% in experiment [7]; -2.23% in experiment [8]; 9.95% in [9]; 1.9% in [10]; 5.71% in experiment [11]; 2.09% in experiment [12]. In addition, the inhibition in experiment [13] is 7.42%; in [14], 4.2%; in experiment [15], 19.6%; in experiment [16] it was 6.35%; in experiment [17], 13.7%; in [18] it was -1.16%. Also, the values for the inhibition in [19] and in experiment [20] were 3.53% and 2.48%, respectively.

Regarding `CC(C)c1ccc2c(c1)NC(=O)/C2=N/Nc1ccc(S(N)(=O)=O)cc1`, the inhibition worked out at 26.1% in experiment [1]; 4.87% in experiment [2]; 31.5% in [3]; 7.71% in experiment [4]; 34.9% in experiment [5]; 1.51% in [6]. Besides, the inhibition in experiment [7] was 3.5%; in experiment [8], 0.63%; in experiment [9], 3.55%; in experiment [10] it was 1.5%; in experiment [11] it was 8.05%; in experiment [12] it was 1.3%. In addition, the inhibition in [13] is 7%; in experiment [14], -4.39%; in experiment [15] it was 6.7%; in experiment [16], -0.47%; in experiment [17] it was 2.14%; in [18] it was 2.41%. Moreover, the inhibition in [19] is 2.01%; in experiment [20], 12.8%.

Regarding `CN(C)C(=O)O[C@@H]1CN[C@@H](C#Cc2cc3ncnc(Nc4ccc(OCc5cccc(F)c5)c(Cl)c4)c3s2)C1`, the inhibition was -4.24% in experiment [1]; -0.65% in experiment [2]; -0.85% in experiment [3]; 2.82% in [4]; 0.46% in experiment [5]; 2.85% in experiment [6]. For the same compound, the inhibition came out at 5.35% in experiment [7]; 1.84% in [8]; 4.98% in experiment [9]; 1.79% in experiment [10]; 8.44% in experiment [11]; 2.09% in experiment [12]. The inhibition worked out at 5.86% in [13]; 0.89% in [14]; 14% in experiment [15]; 1.67% in experiment [16]; 6.26% in experiment [17]; 0.47% in [18]. Besides, the inhibition turned out to be 2.35% in experiment [19] and 2.96% in [20].

For the compound `COc1cc2ncnc(Nc3ccc(C)c(O)c3)c2cc1OC`, the inhibition in [1] turned out to be 2.17%; in [2], 3.65%; in [3] it was 6.25%; in experiment [4] it was 1.67%; in [5], 7.05%; in [6], 8.65%. In addition, the inhibition in experiment [7] is 29.5%; in [8], -5.98%; in experiment [9], 7.27%; in [10] it was 2.56%; in [11], 7.23%; in experiment [12] it was 4.5%. Further, the inhibition in experiment [13] is 8.54%; in experiment [14], 1.17%; in experiment [15] it was 4.32%; in experiment [16], 21.1%; in [17] it was 70.1%; in experiment [18], 2.26%. Further, the inhibition in experiment [19] was 5.63%; in experiment [20], 7.16%.

Regarding `FC(F)(F)c1ccc(-c2nn3ncccc3c2-c2ccnc(Nc3ccc4c(c3)OCCO4)n2)cc1`, the inhibition in experiment [1] was 0.14%; in experiment [2], 1.21%; in [3], 3.15%; in [4], 1.88%; in [5], 4.32%; in [6], 6.36%. Also, the inhibition in [7] was 4.7%; in experiment [8], 3.04%; in [9], 2.98%; in [10], -2.66%; in experiment [11] it was 29.2%; in [12], 7.15%. The inhibition came to 11.2% in [13]; 4.98% in [14]; 12.1% in [15]; 10.5% in experiment [16]; 30.1% in [17]; 6.41% in experiment [18]. Further, the inhibition in experiment [19] was found to be 6.88%; in experiment [20], 3.6%.
